Hck Nef HTS: blocks Nef-activated human Hck kinase | P08631 | inhibition, % at 20 µM | 0.68% of 220,000 active | Recombinant Hck-YEEI plus Nef, Z-Lyte FRET kinase assay | AID 463187;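 active = Hck-Nef kinase inhibition above about 50%, limit read from the data; inactive = inhibition below that limit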;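 note: 0% = DMSO with Hck plus Nef and 100% = Hck alone without Nef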
LYPLA1 inh: LYPLA1 (human) inhibition in PME1 counter-screen. 0.16% of 320,000 active. inhibition, % at 5.9 µM. recombinant LYPLA1, FP-Rh probe fluorescence polarization. O75608. AID 2174;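 active = inhibition above the mean of all tested compounds plus 3 SD, set per campaign, cut at about 14% in these data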;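 note: inhibitors block serine hydrolase probe labeling of LYPLA1 so polarization falls; 0% = enzyme with DMSO and 100% = wells lacking LYPLA1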
Target sequence (O75608 whole entry, looked up): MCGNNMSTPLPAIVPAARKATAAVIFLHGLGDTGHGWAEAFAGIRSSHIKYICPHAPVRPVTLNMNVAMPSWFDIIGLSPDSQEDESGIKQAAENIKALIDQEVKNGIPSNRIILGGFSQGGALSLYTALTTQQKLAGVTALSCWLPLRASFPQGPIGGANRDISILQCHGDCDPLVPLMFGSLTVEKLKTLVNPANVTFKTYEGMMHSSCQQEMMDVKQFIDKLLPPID
PREPL inhibitor: inhibitors of human prolyl oligopeptidase-like enzyme PREPL; Q4J6C6; recombinant PREPL, fluorescence polarization activity-based probe; inhibition, % at 5.96 µM; 0.68% of 320,000 active; AID 2751; in the data active = inhibition above about 43%;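 note: 0% = enzyme with DMSO and 100% = wells lacking enzyme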
Rin1 Abl inh: blocks binding of human Rin1 to Abl | TR-FRET Rin1/Abl binding, biochemical | AID 588664 | 0.4% of 360,000 active | inhibition, % at 7.35 µM | P00519+Q13671; in the data active = inhibition above about 5%, passing the limit was not always enough
p97 inhibitor: inhibitors of human p97 ATPase | P55072 | recombinant p97 ATPase, Kinase-Glo ATP luminescence, 3 h | inhibition, % at 8 µM | 0.42% of 220,000 active; in the data active = inhibition above about 15%;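 note: 0% = DMSO vehicle and 100% = wells lacking enzyme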
LYPLA2 counter: counter-screen for PME1 inhibitors: inhibitors of human LYPLA2; recombinant LYPLA2, FP-Rh probe fluorescence polarization; 0.38% of 320,000 active; inhibition, % at 5.9 µM;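 active = inhibition above the screen-wide mean plus 3 SD, limit set per campaign, cut at about 26% in these data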;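 note: 0% = LYPLA2 with DMSO and 100% = wells lacking LYPLA2 enzyme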
Target sequence (O95372 whole entry, looked up): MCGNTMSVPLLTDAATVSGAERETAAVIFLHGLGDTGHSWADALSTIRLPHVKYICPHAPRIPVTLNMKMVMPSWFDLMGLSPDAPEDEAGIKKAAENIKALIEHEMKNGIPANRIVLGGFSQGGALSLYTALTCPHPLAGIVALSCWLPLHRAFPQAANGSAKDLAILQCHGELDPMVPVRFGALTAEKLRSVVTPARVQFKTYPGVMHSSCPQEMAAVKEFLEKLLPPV
Rin1-Abl confirm: Rin1-Abl interaction inhibition confirmation. shares compounds with Rin1 Abl inh. 49% of 1,300 active. AID 602124. TR-FRET Rin1-Abl binding, purified proteins. inhibition, % at 7.35 µM
GFP quench-1: GFP fluorescence interference artifact; shares compounds with Rin1 Abl inh; inhibitors/quenchers counterscreen; inhibition, % at 6.75 µM; 8.5% of 1,300 active;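 note: ABL1-eGFP fusion protein alone without its partner RIN1-SBP; 0% = protein with vehicle and 100% = wells lacking protein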
GFP quench dose: GFP fluorescence interference dose response | GFP fluorescence interference/quenching counterscreen | AID 602182 | 230 tested, under 10 active | IC50, µM | shares compounds with Rin1 Abl inh; call rule not given here;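 note: ABL1-eGFP fusion protein alone without its RIN1 binding partner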
GFP quench-2: counter-screen for Rin1-Abl interaction inhibitors: GFP fluorescence quenching; shares compounds with Rin1 Abl inh; GFP fluorescence quenching counterscreen, biochemical; IC50, µM; 25 tested, under 10 active; AID 602397; call rule not given here
Active calls of the source: *; / = no result given. An excerpt weighted towards active compounds, which were near 1.7% of everything screened. Cut-off read from the data, not from the text of the source, unless noted: active = inhibition above about 6.5%; inactive = the rest.

SMILES	Hck Nef HTS	LYPLA1 inh	PREPL inhibitor	Rin1 Abl inh	p97 inhibitor	LYPLA2 counter	Rin1-Abl confirm	GFP quench-1	others
CN=c1scc(-c2cccs2)n1/N=C/c1ccc(O)c(O)c1O	16	-7	31	8.8*	2	-3	9.7*	13*
CSc1ccccc1OCc1cc(C(=O)N2CCNC(=O)C2)no1	/	2	0	48*	/	10	40*	-1	GFP quench dose=>68;GFP quench-2=>68
CC[C@]12c3[nH]c4ccc(OC)cc4c3CCN1C(=O)C(CC(=O)NCC13CC4CC(CC(C4)C1)C3)C[C@@H]2C(=O)N1CCN(C(=O)C2CC2)CC1 (stereo not given in full)	/	/	/	19*	/	/	24*	1	GFP quench dose=>68
O=C(NNC(=O)c1cc(O)c(O)c(O)c1)NC1CCCCC1	-1	1	-2	22*	4	4	22*	14*
COc1ccc(NC(=O)N(C)C[C@H]2Oc3ccc(NS(=O)(=O)c4c(C)noc4C)cc3C(=O)N([C@H](C)CO)C[C@@H]2C)cc1	/	/	12	7	/	/	/	/
Cc1c(Cl)cc(C(C)C)c(O)c1CN1CCOCC1	/	/	/	3	/	/	/	/
N#CCOC(=O)C1CCN(S(=O)(=O)c2ccc3c(c2)OCCO3)CC1	/	0	-6	1	/	5	/	/
Fc1ccc(Nc2nc(N3CCOCC3)c3ccccc3n2)cc1	/	0	15	2	/	1	/	/
CC1(C)CC(=O)C2=C(C1)OC(N)=C(C#N)C21CCN(C(=O)OCc2ccccc2)CC1	7	2	14	-3	-7	-4	/	/
C=CC[C@H](CC(=O)NCCO)C(=O)N[C@H](COC(=O)[C@@H](CC=C)Cc1ccc(F)cc1)c1ccccc1	/	/	28	-2	/	/	/	/
CC(=O)c1ccc(NC(=O)Nc2ccc(S(=O)(=O)N3CCCC3)cc2)cc1	/	/	/	15*	/	/	11*	1
COCCn1c(SCC(=O)Nc2ccc(NC(C)=O)cc2)nc2ccccc2c1=O	/	-1	-13	1	/	-8	/	/
CC1(c2nnc(-c3ccncc3)o2)CC(c2ccccc2)=NO1 (stereo not given)	/	-1	13	19*	/	4	24*	1
O=C(O)c1cccc2cccc(-c3c4ccc(=O)c(O)c-4oc4c(O)c(O)ccc34)c12	/	/	/	41*	/	/	45*	28*
Cc1ccc(C2N(c3ccc(Cl)cc3)C(=O)N3CCCN23)cc1 (stereo not given)	-3	-1	4	12*	-3	-6	13*	-1
C#CCOCCOCCOCCNc1nc(N2CCOCC2)nc(N2CCN(C(=O)[C@H](Cc3ccc(O)cc3)n3cc([C@@H](N)C(C)CC)nn3)CC2)n1 (stereo not given in full)	1	-2	7	11*	1	4	14*	0
CCc1nc(SCC(=O)NCCc2ccc(OC)c(OC)c2)c2c(=O)n(C)c(=O)n(C)c2n1	1	0	0	10*	/	-5	16*	1
Cc1[nH][nH]c(=O)c1N=Nc1ccc(F)cc1	/	3	6	-1	/	1	/	/
CSCCC(=O)N1CCC(n2nccc2NC(=O)CCc2ccccc2)CC1	/	/	/	2	/	/	/	/
COc1ccc(CCN2CC(C(=O)OCC(=O)NC(C)c3cccc(Cl)c3)CC2=O)cc1OC (stereo not given)	/	-2	-12	4	/	1	/	/
Cc1cc(C)n(-c2cc(Cl)cc(Cl)c2)c(=O)c1C#N	5	0	8	8.3*	-3	4	-3	0
COc1ccccc1C(=O)NCC(=O)OCC(=O)c1cccc2ccccc12	/	0	-4	2	/	1	/	/
COc1ccc(-n2c(Cn3c(=O)sc4ccccc43)nnc2SCC(=O)N2CCOCC2)cc1	3	2	-2	6.5*	7	-5	6	0
COc1ccc(CN2CCN(C(=O)c3ccc(S(=O)(=O)NCc4ccco4)cc3)CC2)cc1	/	/	/	1	/	/	/	/
C#CCOCCOCCOCCNc1nc(N2CCN(C(=O)[C@H](CCCCN)n3cc(C(N)CO)nn3)CC2)nc(N2CCN(C(=O)[C@H](CCC(=O)O)n3cc(C(N)Cc4ccc(O)cc4)nn3)CC2)n1 (stereo not given in full)	33	/	/	/	/	/	/	/
O=C(Nc1cccc(F)c1)c1cccnc1	/	/	/	-4	/	/	/	/
CSc1ccc(CCNC(=O)CN2C(=O)c3cccnc3Oc3ccc(C)cc32)cc1	/	-2	11	1	/	-4	/	/
CCNc1nc(N2CCCCC2)nc(-n2nnc(C(=O)OCC)c2C)n1	0	0	8	5.8*	-5	7	2	1

Bioassay records from PubChem BioAssay.
